Out of some 360,000 compounds screened, about 2,800 (0.78%) were called active. Cut-off read from the data, not from the text of the source: active = inhibition above about 26%; inactive = the rest. This excerpt belongs to a sample that is enriched for actives.
The compounds below were run on Nicotinate-nucleotide adenylyltransferase NadD (Staphylococcus aureus N315) (assay: S. aureus NadD enzyme activity blockers – biochemical, colorimetric, uHTS, primary screen (AID 602399)). Settings: purified NadD enzyme, colorimetric absorbance read-out; at 20 µM; active compounds read high.

inhibition, inactive:
Fc1ccc2c(c1)C(c1cccnc1)=NNC(c1cccs1)=N2 -1.68%
NS(=O)(=O)c1ccc(NS(=O)(=O)/C=C/c2ccccc2)cc1 -1.06%
O=c1c(-c2ccccc2)cnc2n1CCS2 -3.39%
CCCCc1ccc(NC(=S)N2CCCC(CO)C2)cc1 (centres undefined) -0.962%
COCCN(C(=O)C(C)N1C(=O)c2ccccc2C1=O)c1c(N)n(CC(C)C)c(=O)[nH]c1=O (centres undefined) 0.415%
COc1ccc2sc(-c3ccc(S(C)(=O)=O)cc3)c(C#Cc3cncn3C)c2c1 0.758%
Nc1cccc(-c2cc(-c3ccccc3)nc(-c3cccc(N)c3)n2)c1 13.8%
COCCNC(=O)C(c1ccc(C)cc1)N(C(=O)CCC(=O)Nc1ccccn1)c1cccc(C)c1 (centres undefined) -8.33%
Cn1c(SCC(=O)N/N=C/c2ccc(O)c(O)c2)nc2ccccc21 -4.08%
CC1=CC(=O)C=CC1(C)C(Cl)(Cl)Cl (centres undefined) 4.28%
CCCCN(C=O)c1c(CC)nc2c(OCc3ccccc3C(=O)OC)cccn12 3.2%
CCn1c(SCC(=O)N/N=C/c2ccccc2OCC(=O)O)nnc1-c1ccc(C(C)(C)C)cc1 5.5%
CCc1ccc(OCC(=O)NCC(c2ccc(Cl)cc2)N2CCCCC2)cc1 (centres undefined) -9.2%
Oc1oc(-c2ccccc2Br)nc1/C=N/c1ccccn1 -8.02%
O=C(Nc1ccc(OCCO)cc1)c1csc([C@H]2C[C@H](O)[C@@H](CO)O2)n1 -8.65%
Cc1cc(N=Nc2ccc3ccccc3c2)ccc1O -20.6%
Cc1c2cnn(-c3ccccc3)c(=O)c2c(C)n1CCCC(=O)N1CCN(C)CC1 4.17%
COC(=O)[C@@]1(Cc2ccc(F)cc2)[C@H]2c3cc(C(=O)N4CCCC4)n(Cc4ccc(OC(F)(F)F)cc4)c3C[C@H]2CN1C(=O)c1ccccc1 13.9%
CC(=O)C1=C(C)NC(C)=C(C(C)=O)C1c1cn(-c2ccccc2)nc1-c1cccs1 11.6%
C=CC1=C(C(=O)O)N2C(=O)[C@@H](NC(=O)/C(=N\OCC(=O)O)c3csc(N)n3)[C@H]2SC1 15.8%
CN(C)CCN1CCN(c2cc(-c3cccc(Cl)c3)nc3ccnn23)CC1 -0.61%
COc1ccc(-n2c(-c3ccc(Cl)cc3)n[nH]c2=S)c(OC)c1 5.69%
CCOCCCNC(=O)Cc1cc(=O)[nH]c(=O)[nH]1 4.88%
COc1cccc(CN(C)CC(=O)Nc2sc3c(c2C#N)CCC3)c1 -5.48%
Clc1ccc(-c2cc(C3CCNCC3)[nH]n2)c(Cl)c1 -5.2%
Cc1cccc(CCNS(=O)(=O)c2ccc3c(c2)NC(=O)CO3)c1 -0.563%
CCC(C)OC(=O)C(C)Oc1ccc(-c2ccccc2)cc1 (centres undefined) 2.06%
Cc1ccc(NC(=O)c2sc3nc(N)c(C#N)cc3c2N)cc1 12.7%
O=C1NC(O)CCN1C1CC(O)C(CO)O1 (centres undefined) -1.72%
O=C1CC(c2cccc(Cl)c2)CC(O)=C1C=Nc1ccccc1 (centres undefined) -3.63%
COC(=O)c1ccc(/C=N/OCC(=O)Nc2cc(F)ccc2F)cc1 -3.44%
COc1cc(CNC2CCCC2)c(Br)cc1OCc1ccccc1 -2.14%
CCOc1ccccc1C1CC(c2ccc(Cl)cc2)Nc2nc(N)nn21 (centres undefined) 9.48%
CCOc1ccc2nc(C(=O)N3CCCC(C)C3)sc2c1 (centres undefined) -8.67%
Cc1c(OC(C)C(=O)NCC2CCC(C(=O)O)CC2)ccc2c1oc(=O)c1ccccc12 (centres undefined) 4.05%
O=C(NCCCCc1ccccc1)C1CC(c2ccc([N+](=O)[O-])cc2)=NO1 (centres undefined) -8.64%
COc1cc(-c2noc(C3CCCN(S(=O)(=O)c4cccc(Cl)c4)C3)n2)cc(OC)c1OC (centres undefined) -12.5%
CC(c1ccccn1)N(C)C(=O)c1ccc2nc(Cc3cccc(Cl)c3)oc2c1 (centres undefined) -8.59%
CC(=O)NC(Cc1c[nH]c2ccccc12)C(=O)NCCc1ccccc1 (centres undefined) -5.17%
CCCNC(=O)C1CC(=O)N(c2ccc(OCc3ccccc3)cc2)C1 (centres undefined) 0.155%
O=C1NC[C@H](Cc2ccc(O)cc2)N(C[C@H]2CCCN2C[C@H](Cc2ccccc2)N2C[C@H](Cc3ccccc3)N(CCc3ccccc3)C(=O)C2=O)C1=O 24%
Cc1cc(CNCc2c(C(=O)N(C)Cc3ccccc3)nc3ccccn23)nn1C -2.9%
O=C(COc1nc2ccccc2nc1N1CCOCC1)NCC(F)(F)F -2.03%
O=C(CCc1ccccc1)NNc1ccc(F)cc1 -2.34%

inhibition, active:
CCN(CC)C(=O)c1sc2nc(-c3ccccc3)ccc2c1N 29.7%
Clc1ccccc1CSc1nnc(-c2ccco2)c(-c2ccco2)n1 29.3%
C#CCOCCOCCOCCNc1nc(N2CCN(C(=O)CCCCCCCCCCNC(=O)Cn3cc(CCCCCN)nn3)CC2)nc(N2CCN(C(=O)CCCCCCCCCCNC(=O)[C@H](CO)n3cc(CCCSC)nn3)CC2)n1 46.8%
CC(C)(C)C(=O)Nc1ccc(C(=O)N/N=C/c2ccccc2OC(=O)c2ccc(Cl)cc2Cl)cc1 38.5%
NC(c1csc(NC(=O)Nc2ccccc2Oc2ccccc2)n1)c1ccccc1Cl (centres undefined) 40.7%
CC(=O)Nc1ccc(C(=O)Nc2nc(-c3cc(C)n(Cc4ccccc4)c3C)cs2)cc1 41.8%
Oc1ccc(C2Nc3cccc4cccc(c34)N2)cc1 57.7%
O=C1/C(=C\c2ccc([N+](=O)[O-])cc2)CS(=O)(=O)C/C1=C/c1ccc([N+](=O)[O-])cc1 35.3%
CN(C(=O)COC(=O)c1cc(-c2ccco2)nc2ccccc12)C1CCS(=O)(=O)C1 (centres undefined) 87.6%
Cc1cc(C)c(C2C3=C(Nc4c2c(C)nn4-c2ccccn2)c2ccccc2C3=O)c(C)c1 (centres undefined) 33.2%
